30 molecules from PubChem BioAssay (NCATS) can be followed below.

Assay [1] is described as follows: qHTS for Inhibitors of the Functional Ribonucleoprotein Complex (vRNP) of Lassa (LASV) Arenavirus: LASV Primary Screen - GLuc reporter signal (AID 1347082; calls by dose curve; tested in HEK293 reporter line; also: nearly all actives have a fitted effect of over 60% in size; as to activity change, negative = inhibition: series mostly up to about 57 µM). In general terms: Quantitative high-throughput screening tests each substance at several concentrations.
The nature of assay [2]: qHTS for Inhibitors of the Functional Ribonucleoprotein Complex (vRNP) of Lassa (LASV) Arenavirus: Viability assay - alamar blue signal for LASV Primary Screen (AID 1347083; calls by dose curve; tested in HEK293 reporter line; also: nearly all actives have a fitted effect of over 80% in size; as to activity change, negative = reduced viability: series mostly up to about 57 µM).
Assay [3] in a line: qHTS for Inhibitors of the Functional Ribonucleoprotein Complex (vRNP) of Lymphocytic Choriomeningitis Arenaviruses (LCMV): Viability assay - alamar blue signal for LCMV Primary Screen (AID 1347085; calls by dose curve; tested in HEK293 reporter line; also: nearly all actives have a fitted effect of over 80% in size; as to activity change, negative = lower viability: series mostly up to about 57 µM).
Assay [4] deals with Nucleoprotein (Lymphocytic choriomeningitis virus (strain Armstrong)) (UniProt P09992). Description: qHTS for Inhibitors of the Functional Ribonucleoprotein Complex (vRNP) of Lymphocytic Choriomeningitis Arenaviruses (LCMV): LCMV Primary Screen - GLuc reporter signal (AID 1347086). Also: nearly all actives have a fitted effect of over 70% in size. As to activity change, negative = inhibition: series mostly up to about 57 µM.
Chain of Nucleoprotein (Lymphocytic choriomeningitis virus (strain Armstrong)) (P09992 whole entry, looked up): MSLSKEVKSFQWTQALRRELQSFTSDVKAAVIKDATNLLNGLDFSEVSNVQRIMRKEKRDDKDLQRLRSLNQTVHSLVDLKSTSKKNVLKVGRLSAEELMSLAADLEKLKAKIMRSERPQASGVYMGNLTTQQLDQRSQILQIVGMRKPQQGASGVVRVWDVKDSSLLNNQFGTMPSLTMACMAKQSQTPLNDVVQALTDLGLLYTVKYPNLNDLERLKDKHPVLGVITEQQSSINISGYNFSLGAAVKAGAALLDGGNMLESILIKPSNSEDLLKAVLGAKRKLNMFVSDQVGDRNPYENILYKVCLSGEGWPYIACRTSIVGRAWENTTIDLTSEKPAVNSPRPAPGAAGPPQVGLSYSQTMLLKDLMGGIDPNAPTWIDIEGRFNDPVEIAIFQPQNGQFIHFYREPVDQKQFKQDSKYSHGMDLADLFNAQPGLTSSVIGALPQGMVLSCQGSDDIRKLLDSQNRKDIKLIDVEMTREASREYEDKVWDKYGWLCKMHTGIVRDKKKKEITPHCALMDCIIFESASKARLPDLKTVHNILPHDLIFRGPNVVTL

Results filed as inconclusive are left out. Unmarked numbers belong to inactive results. Activity calls are given as the source filed them. Unless noted, calls follow the shape of the full dose curve.
% is scaled to controls: 0 for no effect and ±100 for the full control effect; potency is read from the fitted curve at half-maximal effect.

Turning to `COc1c2c(nc3ccccc13)OC(C(C)(O)COC(C)=O)C2` (stereo not given), the Potency entry in assay [1], in assay [2], in assay [3] and in assay [4] was “inactive” throughout.

As for `CC(=O)O[C@H]1C[C@@H]2CC[C@@]1(C)C2(C)C`, the Potency entry in assay [1], in assay [2], in assay [3] and in assay [4] was “inactive” each time.

As to `CC12CCC(C1)C(C)(C)C2=O` (stereo not given), the Potency result in assay [1], in assay [2], in assay [3] and in assay [4] was “inactive” throughout.

On to `CC[C@]1(O)C[C@@H]2CN(CCc3c([nH]c4ccccc34)[C@@](C(=O)OC)(c3cc4c(cc3OC)N(C=O)[C@@H]3C45CCN4CC=C[C@](CC)([C@H]45)[C@@H](OC(C)=O)[C@]3(O)C(=O)OC)C2)C1` (stereo not given in full), for which the Potency entry in assay [1], in assay [2], in assay [3] and in assay [4] was “inactive” throughout.

In the case of `CCCC(C)C(O)CC` (stereo not given), the Potency entry in assay [1], in assay [2], in assay [3] and in assay [4] was “inactive” in each case.

On to `CCN1C[C@]2(COC)CC[C@H](O)[C@@]34C5C[C@@H]6[C@@H](OC)C[C@@](O)(C5[C@H]6O)[C@](O)([C@@H](OC)C23)[C@@H]14` (stereo not given in full), for which the Potency entry in assay [1], in assay [2], in assay [3] and in assay [4] was “inactive” in each case.

Take `C=C/C(=C/C(=O)C[C@H](C)C[C@@H](C)CC[C@H](O)[C@H](C)C(=O)C[C@@H](O)[C@H](C)[C@@H](C)OC(=O)C[C@@H](O)C1=C(C)C(=O)OC1=O)CC`: the activity change, negative = inhibition in assay [1] is -47.1% [at 11.5 µM]; in assay [4], -83.6% [at 11.5 µM]. Moreover, the activity change, negative = reduced viability in assay [2] was -113% [at 11.5 µM]. Further, the activity change, negative = lower viability in assay [3] was -114% [at 11.5 µM].

`C/C=C(\C)C(=O)O[C@H]1C[C@@]2(C)CCC(C(C)C)C2(O)CC[C@@]1(C)O` (stereo not given in full): the Potency result in assay [1], in assay [2], in assay [3] and in assay [4] was “inactive” throughout.

As to `Cc1ccc(C(C)C)cc1O`, the Potency result in assay [1], in assay [2], in assay [3] and in assay [4] was “inactive” throughout.

Take `CC(=O)O[C@@H]1CC2C(C)(C)C(=O)C=C[C@]2(C)C2CC[C@]3(C)C(=CC[C@H]3C3CO[C@@H](C(C)(C)O)[C@H](O)C3)[C@@]21C` (stereo not given in full): the Potency result in assay [1], in assay [2], in assay [3] and in assay [4] was “inactive” in each case.

Turning to `COc1ccc(-c2cc(=O)c3ccc(O)cc3o2)cc1`, the Potency result in assay [1], in assay [2], in assay [3] and in assay [4] was “inactive” each time.

For `C=CC(C)(CCC=C(C)C)OC=O` (stereo not given), the Potency entry in assay [1], in assay [2], in assay [3] and in assay [4] was “inactive” throughout.

On to `Cc1ccc([N+](=O)[O-])cc1S(=O)(=O)N(C)N=Cc1cnc2ccc(Br)cn12`, for which the Potency was 0.0217 µM (active) in assay [1], 0.0243 µM (active) in assay [2], 61.1 nM (active) in assay [3] and 217 nM (active) in assay [4].

Regarding `COc1cc(OC)c2ccc(=O)oc2c1`, the Potency result in assay [1], in assay [2], in assay [3] and in assay [4] was “inactive” throughout.

For `C=C1[C@H]2CC[C@@H]3[C@H]2C(C)(C)CCC[C@]13C`, the Potency result in assay [1], in assay [2], in assay [3] and in assay [4] was “inactive” in each case.

With `C[C@H]1OC(=O)CC[C@@H]2[C@]1(C)CCC1[C@@]2(C)CC[C@@]2(C)C3CC(C)(C)CC[C@]3(CO)CC[C@]12C` (stereo not given in full), the Potency entry in assay [1], in assay [2], in assay [3] and in assay [4] was “inactive” in each case.

In the case of `O=C(O)c1cccc(C(=O)O)n1`, the Potency entry in assay [1], in assay [2], in assay [3] and in assay [4] was “inactive” throughout.

For `O[C@@H]1COC2[C@@H](O)CO[C@@H]21` (stereo not given in full), the Potency entry in assay [1], in assay [2], in assay [3] and in assay [4] was “inactive” in each case.

For `CC1=C2C(=O)OC(c3ccoc3)C2(C)CCC1` (stereo not given), the Potency result in assay [1], in assay [2], in assay [3] and in assay [4] was “inactive” throughout.

In the case of `CC12CCC(=O)C=C1CCC1C2CCC2(C)C(C(=O)CO)CC(O)C12` (stereo not given), the Potency entry in assay [1], in assay [2], in assay [3] and in assay [4] was “inactive” in each case.

Take `Cn1c2c(c(=O)c3ccccc31)C[C@@H](O)C(C)(C)O2`: the Potency entry in assay [1], in assay [2], in assay [3] and in assay [4] was “inactive” throughout.

Regarding `C=C[C@](C)(O)CC[C@@H]1[C@@]2(C)CCCC(C)(C)[C@@H]2CC[C@@]1(C)O`, the Potency entry in assay [1], in assay [2], in assay [3] and in assay [4] was “inactive” each time.

For the molecule `CC[C@H]1O[C@]2(CC[C@@H]1C)C[C@@H]1C[C@@H](C/C=C(\C)C[C@@H](C)/C=C/C=C3\CO[C@@H]4[C@H](O)C(C)=C[C@@H](C(=O)O1)[C@]34O)O2`, the Potency entry in assay [1], in assay [2], in assay [3] and in assay [4] was “inactive” throughout.

For the molecule `CCCC1CCOC(C)S1` (stereo not given), the Potency entry in assay [1], in assay [2], in assay [3] and in assay [4] was “inactive” each time.

Regarding `CCC(=O)Nc1ccccc1`, the Potency entry in assay [1], in assay [2], in assay [3] and in assay [4] was “inactive” throughout.

Consider `COc1cc(OC)cc(-c2ccc3ncc4ccc(=O)n(-c5ccc(N6CCNCC6)c(C(F)(F)F)c5)c4c3c2)c1`, for which the Potency is 10.9 µM (active) in assay [1], 6.85 µM (active) in assay [2], 1930 nM (active) in assay [3] and 3060 nM (active) in assay [4].

For the molecule `C/C=C(/C)C(=O)O[C@H]1[C@@H](O)c2c(ccc3ccc(=O)oc23)OC1(C)C`, the Potency entry in assay [1], in assay [2], in assay [3] and in assay [4] was “inactive” throughout.

On to `O=CN(O)CCCP(=O)(O)O`, for which the Potency result in assay [1], in assay [2], in assay [3] and in assay [4] was “inactive” in each case.

Consider `CSc1c(Cl)c(Cl)c(Cl)c(Cl)c1Cl`, for which the Potency entry in assay [1], in assay [2], in assay [3] and in assay [4] was “inactive” in each case.

For `CC(C)NC(=O)NCCCCCCS(C)=O` (stereo not given), the Potency result in assay [1], in assay [2], in assay [3] and in assay [4] was “inactive” throughout.
